The results in this text go back to PubChem BioAssay.

Values without a mark were called inactive. The source made the active and inactive calls.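 How the source made its calls: active means inhibition above the hit cutoff set in the earlier primary screen (cut at about 27% in these data); inactive means the rest.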

In this assay the target is Protein phosphatase methylesterase 1 (Homo sapiens) (UniProt Q9Y570). Kind of assay: human PME-1 methylesterase inhibition confirmation – biochemical, fluorescence polarization, FP-Rh probe, triplicate (AID 2171).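 Further: 0% = enzyme with DMSO and 100% = wells lacking PME-1.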 As to conditions: recombinant PME-1, FP-Rh probe fluorescence polarization; at 5.9 µM; hits give high values. For orientation: Polarisation of emitted light reports the rotation of a fluorescent probe.
Chain of Protein phosphatase methylesterase 1 (Homo sapiens) (Q9Y570 whole entry, looked up): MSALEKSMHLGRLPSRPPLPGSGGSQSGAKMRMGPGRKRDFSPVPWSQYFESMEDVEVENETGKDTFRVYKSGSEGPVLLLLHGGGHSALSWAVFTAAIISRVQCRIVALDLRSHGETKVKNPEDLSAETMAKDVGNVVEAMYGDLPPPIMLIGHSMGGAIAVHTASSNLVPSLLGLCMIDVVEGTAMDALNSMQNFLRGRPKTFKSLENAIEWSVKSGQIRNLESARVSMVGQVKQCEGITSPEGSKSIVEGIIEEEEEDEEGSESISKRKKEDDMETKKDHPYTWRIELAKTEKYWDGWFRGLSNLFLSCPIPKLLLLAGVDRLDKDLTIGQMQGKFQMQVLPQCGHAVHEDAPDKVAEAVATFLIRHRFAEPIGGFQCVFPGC
For `COc1ccc(N=C2NC(=O)S/C2=C\c2ccc(N(C)C)cc2)cc1`, the inhibition is 37.2% (active).
To `O=C(CNc1cccc2ccccc12)N/N=C/C(Br)=C/c1ccccc1` belongs -1.47%; to `CCc1ccc(S(=O)(=O)/N=C2\C=C(Nc3cccc(C(=O)O)c3)C(=O)c3ccccc32)cc1`, 38.4% (active).
The figure for `Nc1c(Cl)cc(-c2[nH]c3cc(C(=O)NCCO)ccc3c(=O)c2O)cc1Cl` is -9.64%.
To `N=C1CCC(=N)c2c1c(O)c1ccccc1c2O` belongs 21.1%; to `O=C(CNc1ccc(F)cc1)N/N=C/c1c(O)ccc2ccccc12`, 16.3%; to `Cc1nn(-c2ccccc2)c(Cl)c1/C=N/Nc1ccc(S(=O)(=O)Nc2ccccc2C(=O)O)cc1[N+](=O)[O-]`, 22.1%.
Take `N#Cc1cc2ccccc2nc1SCC(=O)Nc1ccccc1N1CCOCC1`: the inhibition was 20.3%.
To `O=C(NNc1c2ccccc2nc2ccccc12)c1ccc(O)cc1O` belongs 65.2% (active); to `Brc1ccc(N=NNc2ccccc2)cc1`, 31.4% (active).
Take `O=C1c2cccc3c(O)ccc(c23)C(=O)N1c1ccc(Cl)cc1`: the inhibition is 28.3% (active).
To `COc1cc(/C=C/c2ccc3cccc(O)c3n2)c(Br)cc1O` belongs 27.5% (active).
Take `N#Cc1c(N)nc2c3c(sc(=N)c2c1N)NC(=O)CC3c1c(F)cccc1Cl` (stereo not given): the inhibition is 38.2% (active).
The figure for `CCOC(=O)c1ccc(Nc2nc(N)c3cc(OC)c(OC)cc3n2)cc1` is 27.9% (active); for `Cc1ccc2sc(NNC(=O)c3cc(=O)c4ccccc4o3)nc2c1C` it is 68.1% (active); for `COc1cc(/C=N/Nc2nc3ccccc3s2)cc([N+](=O)[O-])c1O` it is 72.5% (active).
The figure for `CCCCOC(=O)c1ccc(NC(=O)Nc2ccc(OC)c(OC)c2)cc1` is 14.7%; for `COCCN=c1scc(-c2cc(OC)c(OC)c(OC)c2)n1/N=C/c1c(C)[nH]c2ccccc12` it is 18.7%.
To `O=C(O)COc1ccccc1/C=N/Nc1ccc(S(=O)(=O)Nc2ccc(Cl)cc2)cc1[N+](=O)[O-]` belongs 62.7% (active); to `Nc1nonc1-n1nnc(C(=O)N/N=C/c2c[nH]c3ccccc23)c1-c1ccccc1`, 25.4%; to `N#C/C(N=Nc1ccccc1O)=N\Nc1ccccc1O`, 53.1% (active).
Consider `Cc1cc(C(=O)CC#N)c(C)n1-c1ccc(OC(F)F)cc1`, for which the inhibition is 45.9% (active).
The figure for `O=c1nc(/C=C/c2cc([N+](=O)[O-])ccc2Cl)cc(C(F)(F)F)[nH]1` is 25.3%; for `Cc1ccc(C(=O)COC(=O)c2cccc(NC(=O)c3ccc([N+](=O)[O-])cc3[N+](=O)[O-])c2)cc1` it is -3.98%; for `Cc1ccc(NC(=S)NC(=O)c2ccc(-c3ccc(Cl)cc3)o2)c(O)c1` it is 22.9%.
The figure for `CCOC(=O)C1CCCN(C(=O)C2c3ccccc3Oc3ccccc32)C1` (stereo not given) is 16%.
Consider `O=c1[nH][nH]c2cc(=O)n(-c3cccc(C(F)(F)F)c3)nc12`, for which the inhibition is 28.5% (active).
The figure for `Cn1c2ccccc2c2cc(/C=N/NC(=O)c3ccc(O)cc3O)ccc21` is 23%; for `Cc1ccc(NC(=S)NNc2ccc([N+](=O)[O-])cc2S(=O)(=O)Nc2ccccc2C(=O)O)cc1C` it is 60.2% (active).
The figure for `O=C(O)c1ccc(N/N=C/c2ccc(OC(=O)c3cccc(Cl)c3)cc2)cc1` is 37% (active); for `O=C(COC(=O)c1ccccc1Br)Nc1cc(S(=O)(=O)N2CCOCC2)ccc1N1CCCC1` it is 52.1% (active); for `CCC(=O)Oc1ccc(C/C(=N\O)c2ccc(O)cc2O)o1` it is 43% (active).
To `CCOC(=O)CSc1nc2cc3c(cc2cc1C#N)OCCO3` belongs 20.1%; to `O=S(=O)(c1cccs1)N1CN(Cc2ccco2)c2nc3ccccc3nc21`, 13.4%.
For the compound `O=C(N=Nc1c(O)n(Cc2ccccc2)c2ccccc12)c1cc2ccccc2cc1O`, the inhibition was 54.8% (active).
The figure for `CCc1ccc(CNc2ccc(O)cc2)cc1` is 7.5%; for `Cc1ccc(N=Cc2nc(/C=C/c3cccc([N+](=O)[O-])c3)oc2O)cc1` it is 30.2% (active).
To `O=C1c2cccc3c(N4CCCCC4)ccc(c23)C(=O)N1c1cccc(O)c1` belongs -13.8%.
To `O=C(O)c1ccccc1-c1ccccc1C(=O)Nc1ccc(-c2nc3cc(Cl)ccc3o2)cc1` belongs 22.2%; to `N#Cc1c(N)n(CCOC(=O)c2cccc([N+](=O)[O-])c2)c2nc3ccccc3nc12`, 19.5%.

The term inhibition denotes the change of the read-out against control, counted positive when it falls.
